This passage reports AC50 results from PubChem BioAssay AID2284144 (EPA ToxCast).

SMILES strings stand for the structures. Activity calls are given as the source filed them. How the source made its calls: active means hit-call score of the fitted dose curve at least 0.9, where 1 is the maximum; inactive means score below 0.9.

Chain of human Adrenoceptor alpha2C Antagonism, ADRA2C (gene 152) (P18825 whole entry, looked up): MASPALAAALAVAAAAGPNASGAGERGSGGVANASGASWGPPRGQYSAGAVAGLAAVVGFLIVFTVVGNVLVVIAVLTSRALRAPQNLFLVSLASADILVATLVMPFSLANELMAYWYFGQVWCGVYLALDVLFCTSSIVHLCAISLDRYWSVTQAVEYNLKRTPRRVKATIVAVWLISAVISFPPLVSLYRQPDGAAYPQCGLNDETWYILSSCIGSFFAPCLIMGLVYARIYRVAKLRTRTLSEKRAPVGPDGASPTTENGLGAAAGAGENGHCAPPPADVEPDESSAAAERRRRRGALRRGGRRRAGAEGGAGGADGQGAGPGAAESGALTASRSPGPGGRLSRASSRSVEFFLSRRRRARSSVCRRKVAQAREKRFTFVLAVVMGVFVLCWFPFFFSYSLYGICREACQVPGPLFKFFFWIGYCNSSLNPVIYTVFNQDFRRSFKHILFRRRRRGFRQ

The target in this assay is human Adrenoceptor alpha2C Antagonism, ADRA2C (gene 152) (UniProt P18825). Briefly: ERF_TW_GPCR_hADRA2C: Eurofins (ERF) G Protein-Coupled Receptor (GPCR) Radioligand Binding LeadHunter Assay for human Adrenoceptor alpha2C Antagonism. As for the experimental part:
ERF_TW_GPCR_hADRA2C is a biochemical, single-readout assay that uses extracted gene-proteins in a cell-free assay. Measurements were taken 1 hour after chemical dosing in a 96-well plate. See alpha2C Human Adrenoceptor GPCR Binding (Antagonist Radioligand) Assay, Panlabs.ERF_TW_GPCR_hADRA2C is an assay component calculated from the ERF_TW_GPCR_hADRA2C assay. It is designed to measure radioligand binding using a type of binding reporter as detected by scintillation counting with radiometry technology.Data from the assay component ERF_TW_GPCR_hADRA2C was analyzed at the assay endpoint, ERF_TW_GPCR_hADRA2C, in the positive analysis fitting direction relative to DMSO as the negative control and baseline of activity. Using a type of binding reporter, loss-of-signal activity can be used to understand changes in radioligand binding as they relate to gene ADRA2C. To generalize the intended target to other relatable targets, this assay endpoint is annotated to the gpcr intended target family, where the subfamily is adrenoceptor.
Human recombinant adrenergic alpha2C receptor expressed in CHO-K1 cells are used in modified Tris-HCl buffer pH 7.4. A 2 ug aliquot of membrane is incubated with 0.5 nM [3H]Rauwolscine for 60 minutes at 25C. […] Membranes are filtered and washed, the filters are then counted to determine [3H]Rauwolscine specifically bound. […]
On to `O=C(/C=C/c1ccc(O)cc1)CC(=O)/C=C/c1ccc(O)cc1`, for which the AC50 (in general, the concentration at which the activity in the assay is half-maximal) is 602 nM (active).
